hNpr1 antagonist – antagonists of human natriuretic peptide receptor Npr1 | P16066 | Potency, µM (titrated, usually from 46.3 µM), usual class: inhibitors | HEK293 hNpr1 GloSensor cGMP, ANP-stimulated luminescence | 1.6% of 76,000 active; calls by dose curve; further: nearly all actives have a fitted effect of over 60% in size
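Compound pre-incubated 30 min at room temperature on GloSensor-loaded HEK293 cells stably carrying hNpr1 and the pGS-40F cGMP biosensor. Stimulation uses hNppA at 0.1 nM final; luminescence is taken at baseline and 20 min post-agonist.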
HEK cytotox – kills HEK 293 cells; HEK 293 viability, ATP luminescence (CellTiter-Glo), 48-72 h; Potency, µM (series often up to 115 µM), hits mostly inhibitors; 6.6% of 94,000 active; further: nearly all actives have a fitted effect of over 60% in size
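HEK 293 cells at 250 cells/well were exposed to compounds by pintool transfer for 48 or 72 hr at 37 degree Celsius, 5% CO2. Viability was read as ATP-coupled luminescence with CellTiter-Glo after 10 min at room temperature.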
3T3 cytotox – cytotoxic compounds in NIH 3T3 cells | NIH 3T3 viability, CellTiter-Glo ATP luminescence, 48-72 h | Potency, µM (top dose mostly 96.7 µM), most hits filed as inhibitors | 4.3% of 94,000 active; further: nearly all actives have a fitted effect of over 55% in size
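Cells were seeded at 400 per well, treated with pin-transferred compound, and kept 48 or 72 hr at 37 °C before CellTiter-Glo addition and luminescence imaging of cellular ATP.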
Luciferase inh – Photinus pyralis luciferase inhibition | P08659 | purified P. pyralis luciferase, luminescence, biochemical | Potency, µM (series often up to 115 µM), hits mostly inhibitors | 2.5% of 76,000 active; further: nearly all actives have a fitted effect of over 65% in size
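Inhibitors were tested against purified firefly luciferase in a biochemical, low-substrate format (both substrates at 10uM) and luminescence measured with a CCD imager.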
GPT2 inhibitor – blocks human glutamate pyruvate transaminase 2; AID 1671188; 0.25% of 100,000 active; Q8TD30; Potency, µM (series often up to 57.7 µM), hits mostly inhibitors; Recombinant GPT2, coupled pyruvate oxidase/HRP Amplex Red fluorescence; further: nearly all actives have a fitted effect of over 60% in size
Target sequence (Q8TD30 whole entry, looked up): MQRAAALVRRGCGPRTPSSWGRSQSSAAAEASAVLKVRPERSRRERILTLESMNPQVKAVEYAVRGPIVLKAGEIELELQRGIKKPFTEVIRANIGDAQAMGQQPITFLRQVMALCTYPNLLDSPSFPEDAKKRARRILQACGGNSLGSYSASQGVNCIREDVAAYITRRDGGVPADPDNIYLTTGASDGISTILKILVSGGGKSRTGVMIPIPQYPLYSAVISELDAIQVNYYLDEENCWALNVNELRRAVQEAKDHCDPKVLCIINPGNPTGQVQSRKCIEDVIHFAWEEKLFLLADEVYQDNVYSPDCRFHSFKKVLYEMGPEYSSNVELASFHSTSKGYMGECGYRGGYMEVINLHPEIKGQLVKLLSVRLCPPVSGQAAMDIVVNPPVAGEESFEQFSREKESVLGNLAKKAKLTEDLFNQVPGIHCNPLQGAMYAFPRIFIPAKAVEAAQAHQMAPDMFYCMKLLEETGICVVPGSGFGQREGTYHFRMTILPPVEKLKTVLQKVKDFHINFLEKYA
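Fluorescence read-out: pyruvate from GPT2 turnover coupled to pyruvate oxidase, HRP and Amplex Red (0.2mM ThPP, 0.2U/mL PO and HRP, 50uM Amplex final). Substrates 250uM a-KG, 2mM L-alanine; enzyme 10ng/uL; 30 min RT.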
Of the large screens only hits and unclear results are named; the others gave an inactive call. In the library only some 10% were active in any assay of this set; here they are far more common. Unless noted, the call rests on the fitted dose curve; in most records, active means well fitted curve in the direction sought with a large enough effect; inconclusive means small, poorly fitted or top-dose-only effect, or another doubt; inactive means no such curve, though single readings can be large; an effect the other way counts as inactive or inconclusive.

O=C(c1cn2cc(-c3ccccc3)sc2n1)N1CCOCC1	HEK cytotox 89.1µM, 3T3 cytotox inconclusive (no result: hNpr1 antagonist, Luciferase inh)
Cc1cc(C)cc(-c2ccc(CN3CCCC3C(=O)NCc3ccc4c(c3)OCO4)cc2)c1 (configuration not stated)	HEK cytotox 50.1µM, 3T3 cytotox 35.5µM (no result: hNpr1 antagonist, Luciferase inh)
Cc1ccc(NC(=O)Cn2c(-c3ccccc3)nc(C)c(CCO)c2=O)cc1Cl	HEK cytotox inconclusive, 3T3 cytotox 28.2µM
COc1ccc(-n2c(=O)c(C(=O)N3CCC(C#N)CC3)nc3cccnc32)cc1	none (no result: hNpr1 antagonist, Luciferase inh)
CC(=O)N1CCN(Cc2ccccc2-c2cccnc2)CC1	none (no result: hNpr1 antagonist, Luciferase inh)
Cc1ccc(C(=O)Nc2cc(-c3cccnc3)nn2-c2ccccc2)cc1	3T3 cytotox inconclusive (no result: hNpr1 antagonist, Luciferase inh)
CC(=O)N1CCC(N2CC[C@H](c3nc4ccccc4s3)C2)CC1	Luciferase inh inconclusive
COc1ccc(C(=O)NC2CCCN(c3cc(-c4ccc(Cl)cc4)[nH]n3)C2)cc1 (configuration not stated)	HEK cytotox inconclusive, 3T3 cytotox 35µM, Luciferase inh inconclusive
COc1ccc(CC(=O)Nc2ccc3c(c2)CN(CCOc2ccccc2)C(=O)C(C)O3)cc1 (configuration not stated)	HEK cytotox 44.7µM, 3T3 cytotox inconclusive
CC1=C[C@@H](CN2C(=O)C(C)=C(C)C2=O)[C@H](C(C)C)C[C@H]1Cc1nc2c(C)cccc2[nH]1	hNpr1 antagonist inconclusive, HEK cytotox 35.5µM, 3T3 cytotox 22.4µM
O=C(c1ccccc1Cl)N1CCC(C(=O)N2CCCC(c3nc4ncccc4[nH]3)C2)CC1 (configuration not stated)	none (no result: hNpr1 antagonist, Luciferase inh)
Cc1cc(NC(=O)c2ccc3c(c2)N(C)C2CCCN2C3=O)ccc1Br (configuration not stated)	Luciferase inh inconclusive
COCC(=O)NC1CCN(c2nccc(Nc3ccc(OC)cc3)n2)CC1	HEK cytotox inconclusive, 3T3 cytotox inconclusive (no result: hNpr1 antagonist, Luciferase inh)
N#Cc1cccc(CN2Cc3[nH]cnc3C[C@H]2c2nc(-c3ccccc3)no2)c1	HEK cytotox 89µM, 3T3 cytotox inconclusive, Luciferase inh 63µM
CC(C)CNC(=O)c1cn2cc(-c3cccc(C(F)(F)F)c3)sc2n1	HEK cytotox inconclusive, 3T3 cytotox inconclusive (no result: hNpr1 antagonist, Luciferase inh)
O=C(NCc1ccc(F)c(F)c1)c1cn2cc(-c3ccc(C(F)(F)F)cc3)sc2n1	HEK cytotox 56µM, 3T3 cytotox 45µM (no result: hNpr1 antagonist, Luciferase inh)
O=C(NC1CCCN(c2ccc3nnc(-c4ccccc4)n3n2)C1)c1ccc(F)cc1 (configuration not stated)	none (no result: hNpr1 antagonist, Luciferase inh, GPT2 inhibitor)
Cc1ccc(NC(=O)N2C[C@@H](F)C[C@H]2C(=O)N2CCc3ccccc3C2)cc1Cl	HEK cytotox 28µM, 3T3 cytotox inconclusive
COc1ccc(Nc2ccnc(N3CCCC(C(=O)NCCc4ccc(Cl)cc4)C3)n2)cc1 (configuration not stated)	HEK cytotox inconclusive, 3T3 cytotox inconclusive (no result: hNpr1 antagonist, Luciferase inh)
CCN(C)C(=O)CCc1c(C)nn(-c2cccc(C)c2)c1Oc1ccc(F)cc1F	HEK cytotox inconclusive, 3T3 cytotox inconclusive
Cc1nn(-c2cccc(Br)c2)c(C)c1[C@@H]1C=C[C@@H](NC(=O)CCCC(=O)O)C1	none
Cc1ccc(NC(=O)C2CCN(C(=O)c3ncn4c3COC(c3ccc(F)cc3)C4)CC2)c(Cl)c1 (configuration not stated)	Luciferase inh 25.1µM
Cc1ccc(Nc2ccnc(N3CCCC(C(=O)NCc4cccc(F)c4)C3)n2)cc1 (configuration not stated)	HEK cytotox 50µM, 3T3 cytotox inconclusive (no result: hNpr1 antagonist, Luciferase inh)
C[S+](=O)([O-])CCn1ncc2cc(OCc3cccc(-c4ccccc4F)c3)ccc21	hNpr1 antagonist inconclusive, HEK cytotox 50.1µM, 3T3 cytotox inconclusive, Luciferase inh 15.8µM
OC1(CNc2cc(C(F)(F)F)nc(N3CCCC3)n2)CCCNCC1 (configuration not stated)	HEK cytotox inconclusive, GPT2 inhibitor inconclusive
O=C(c1ccc(C(F)(F)F)cc1)N1CCC(C(=O)N2CCC(N3CCOC3=O)CC2)CC1	none (no result: hNpr1 antagonist, Luciferase inh)
COc1ccc(N2CC(C(=O)NCc3cccs3)NC2=O)cc1 (configuration not stated)	none
COc1cccc(C(=O)Nc2ccc3c(N4CCOCC4)ncnc3c2)c1	Luciferase inh inconclusive
Cc1nc(-c2c3n(c(=O)n(Cc4ccc(OC(F)(F)F)cc4)c2=O)CCCC3)no1	HEK cytotox inconclusive, 3T3 cytotox inconclusive
Cc1cc(C)cc(-c2ccc(CN3CCCC3C(=O)NCCc3ccccc3)cc2)c1 (configuration not stated)	HEK cytotox 39.8µM, 3T3 cytotox 31.6µM (no result: hNpr1 antagonist, Luciferase inh)
CN(Cc1ccc(-c2ccccc2)cc1)Cc1nccs1	hNpr1 antagonist 10µM, HEK cytotox inconclusive, 3T3 cytotox inconclusive, Luciferase inh 44.7µM
O=C(c1ccc(Cl)cc1)N1CCC(n2cc(-c3ccc(OC(F)F)cc3)[nH]c2=O)CC1	HEK cytotox inconclusive, 3T3 cytotox inconclusive (no result: hNpr1 antagonist, Luciferase inh)
O=C(c1cccnc1)N1CC(CNc2ccccc2)C2(C1)CN(c1ccccc1)C2 (configuration not stated)	HEK cytotox inconclusive, 3T3 cytotox inconclusive
COc1ccccc1C(=O)N1CC(Oc2ccc(-c3noc(-c4ccncc4)n3)cc2)C1	HEK cytotox inconclusive, 3T3 cytotox 35µM (no result: hNpr1 antagonist, Luciferase inh)
CNC(=O)c1cn2cc(-c3ccccc3)sc2n1	HEK cytotox inconclusive, 3T3 cytotox inconclusive (no result: hNpr1 antagonist, Luciferase inh)
CC(Oc1cccc(Cl)c1)C(=O)Nc1ccc2c(N3CCOCC3)ncnc2c1 (configuration not stated)	HEK cytotox 45µM, 3T3 cytotox inconclusive, GPT2 inhibitor inconclusive
CCCc1nc(C(=O)N(C)CCCc2cnn(C)c2)cs1	none
COc1ccccc1OC1CCN(Cc2cc3n(n2)CCNC3)CC1	none
O=C(Nc1ccc(Cl)cc1)c1ccc(Cn2ccn3nc4c(c3c2=O)CCCC4)cc1	HEK cytotox inconclusive
COc1ccc(-c2ccnc3nc(-c4cccs4)nn23)cc1OC	HEK cytotox inconclusive, 3T3 cytotox 7.1µM
Cc1cccc(CN2CCc3ncc(C(=O)NCc4ccccc4)n3CC2)c1	3T3 cytotox inconclusive
CCOc1ccc(-c2cc3c(=O)n(CCNC(=O)C4(c5ccccc5)CC4)ccn3n2)cc1	Luciferase inh 25µM
CC1=C[C@@H](CNS(=O)(=O)c2ccc(F)cc2)[C@H](C(C)C)C[C@H]1CC(=O)NCCN(C)C	HEK cytotox inconclusive, 3T3 cytotox 40µM
